Source: PubChem BioAssay (EPA / NIEHS)
Records with an inconclusive call do not appear. Activity calls are given as the source filed them. The calls were made as follows: active = hit-call score of the fitted dose curve at least 0.9, where 1 is the maximum; inconclusive = response in the unintended direction; inactive = score below 0.9.

target: human Adrenergic, Alpha 2c Receptor (Adra2C), ADRA2C (gene 152) (UniProt P18825); assay: NVS_GPCR_hAdra2C: NovaScreen (NVS) G Protein-Coupled Receptor Assay for human Adrenergic, Alpha 2c Receptor (Adra2C) (AID 2283259)
Summary of the method: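 Radioligand binding on Sf9-expressed receptor membranes, 1 h after chemical dosing, filter-based scintillation read-out. Loss of binding fitted positively versus DMSO; primary duplicate screen at 25 uM, actives retested in concentration series.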

human Adrenergic, Alpha 2c Receptor (Adra2C), ADRA2C (gene 152), sequence (P18825 whole entry, looked up): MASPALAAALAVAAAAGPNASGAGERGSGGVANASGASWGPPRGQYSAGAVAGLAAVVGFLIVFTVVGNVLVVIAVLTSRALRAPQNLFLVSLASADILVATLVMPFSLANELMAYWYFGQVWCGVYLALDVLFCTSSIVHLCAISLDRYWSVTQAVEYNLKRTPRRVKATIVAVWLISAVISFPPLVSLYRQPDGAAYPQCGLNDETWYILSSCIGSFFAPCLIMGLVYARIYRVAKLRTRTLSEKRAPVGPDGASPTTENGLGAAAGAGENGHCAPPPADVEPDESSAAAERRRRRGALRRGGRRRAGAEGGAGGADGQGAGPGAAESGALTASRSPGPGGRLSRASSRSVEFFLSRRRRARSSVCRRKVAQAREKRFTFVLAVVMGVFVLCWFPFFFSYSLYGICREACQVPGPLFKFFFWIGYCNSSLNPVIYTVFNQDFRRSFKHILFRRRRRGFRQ

Structure (SMILES)	outcome	AC50
C[N+]1(C)CCCCC1	inactive	
CCc1cnc(C2=NC(C)(C(C)C)C(=O)N2)c(C(=O)O)c1 (centres undefined)	inactive	
CC[C@H](C)[C@H]1O[C@]2(C=C[C@@H]1C)C[C@@H]1C[C@@H](C/C=C(\C)[C@@H](O[C@H]3C[C@H](OC)[C@@H](O[C@H]4C[C@H](OC)[C@@H](NC)[C@H](C)O4)[C@H](C)O3)[C@@H](C)/C=C/C=C3\CO[C@@H]4[C@H](O)C(C)=C[C@@H](C(=O)O1)[C@]34O)O2		10.7 µM (active)

target: Type-1 angiotensin II receptor (Homo sapiens) (UniProt P30556); assay: NVS_GPCR_hAT1: NovaScreen (NVS) G Protein-Coupled Receptor Assay for human Angiotensin II receptor type 1 (AT1) (AID 2283263)
Summary of the method: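 Membranes from KAN-TS cells; radioligand competitive displacement, 3 h, filtration and scintillation counting. Single-point duplicate screen at 25 uM, then concentration-response up to 50 uM for hits; loss of signal fitted versus DMSO.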

Type-1 angiotensin II receptor (Homo sapiens), sequence (P30556 whole entry, looked up): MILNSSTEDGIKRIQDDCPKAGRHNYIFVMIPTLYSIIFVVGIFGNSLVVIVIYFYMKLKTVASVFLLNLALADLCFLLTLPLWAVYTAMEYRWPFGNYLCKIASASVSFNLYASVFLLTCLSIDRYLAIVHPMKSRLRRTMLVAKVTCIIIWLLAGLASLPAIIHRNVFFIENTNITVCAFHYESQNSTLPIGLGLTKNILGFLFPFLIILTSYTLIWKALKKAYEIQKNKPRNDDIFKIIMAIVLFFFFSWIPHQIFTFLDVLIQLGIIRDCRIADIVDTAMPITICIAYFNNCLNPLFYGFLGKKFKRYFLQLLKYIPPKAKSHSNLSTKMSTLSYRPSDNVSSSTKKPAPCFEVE

Structure (SMILES)	AC50	outcome
N#CSCSC#N	14.9 µM (active)	
CCCSP(=O)(OCC)Oc1ccc(Br)cc1Cl (centres undefined)		inactive
COP(=O)(OC)OC(Br)C(Cl)(Cl)Br (centres undefined)	13.5 µM (active)	
CCOP(=S)(OCC)Oc1cc(C)nc(C(C)C)n1		inactive
CCCOc1nn(C(=O)NS(=O)(=O)c2ccccc2C(=O)OC)c(=O)n1C		inactive
CCOP(=O)(OCC)Oc1cc(C)nc(C(C)C)n1		inactive
CC[C@H](C)[C@H]1O[C@]2(C=C[C@@H]1C)C[C@@H]1C[C@@H](C/C=C(\C)[C@@H](O[C@H]3C[C@H](OC)[C@@H](O[C@H]4C[C@H](OC)[C@@H](NC)[C@H](C)O4)[C@H](C)O3)[C@@H](C)/C=C/C=C3\CO[C@@H]4[C@H](O)C(C)=C[C@@H](C(=O)O1)[C@]34O)O2	17 µM (active)	
COc1cc(OC)nc(Sc2cccc(Cl)c2C(=O)O)n1		inactive

target: human Dopamine Receptor D2 (DRD2), DRD2 (gene 1813) (UniProt P14416); assay: NVS_GPCR_hDRD2s: NovaScreen (NVS) G Protein-Coupled Receptor Assay for human Dopamine Receptor D2 (DRD2) (AID 2283266)
Summary of the method: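 Radioligand displacement used human DRD2 membranes extracted from CHO cells and was read by filter-based scintillation counting after 1.5 hours. Primary screening was in duplicate at 25 uM. Loss of signal versus DMSO was fitted, with concentration series in follow-up.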

human Dopamine Receptor D2 (DRD2), DRD2 (gene 1813), sequence (P14416 whole entry, looked up): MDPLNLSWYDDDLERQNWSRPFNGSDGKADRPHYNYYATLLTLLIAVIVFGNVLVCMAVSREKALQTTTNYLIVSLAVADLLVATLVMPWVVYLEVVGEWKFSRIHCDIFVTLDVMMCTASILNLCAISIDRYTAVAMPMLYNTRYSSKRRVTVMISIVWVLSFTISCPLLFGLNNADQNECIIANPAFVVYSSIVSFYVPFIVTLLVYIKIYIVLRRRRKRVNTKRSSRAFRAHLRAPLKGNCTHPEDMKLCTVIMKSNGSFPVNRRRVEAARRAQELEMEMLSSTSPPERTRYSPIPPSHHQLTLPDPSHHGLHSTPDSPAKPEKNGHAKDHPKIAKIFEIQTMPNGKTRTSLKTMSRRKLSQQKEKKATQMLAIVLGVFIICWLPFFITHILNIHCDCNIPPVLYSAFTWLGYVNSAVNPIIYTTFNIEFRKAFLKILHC

Structure (SMILES)	outcome	AC50
CN(C)C(=O)Nc1cccc(C(F)(F)F)c1	inactive	
O=C(O)c1cc(Oc2ccc(C(F)(F)F)cc2Cl)ccc1[N+](=O)[O-]	inactive	
CC[C@H](C)[C@H]1O[C@]2(C=C[C@@H]1C)C[C@@H]1C[C@@H](C/C=C(\C)[C@@H](O[C@H]3C[C@H](OC)[C@@H](O[C@H]4C[C@H](OC)[C@@H](NC)[C@H](C)O4)[C@H](C)O3)[C@@H](C)/C=C/C=C3\CO[C@@H]4[C@H](O)C(C)=C[C@@H](C(=O)O1)[C@]34O)O2		25 µM (active)
S=C1NCCN1	inactive	

target: D(1A) dopamine receptor (Homo sapiens) (UniProt P21728); assay: NVS_GPCR_hDRD1: NovaScreen (NVS) G Protein-Coupled Receptor Assay for human Dopamine Receptor D1 (DRD1) (AID 2283269)
Summary of the method: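 Radioligand displacement binding on membranes/protein extracted from HEK293 expressing human D1, cell-free; read 1 h after dosing by filter-based scintillation counting. Primary screen in duplicate at 25 uM, actives followed up in concentration series; signal loss versus DMSO baseline.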

D(1A) dopamine receptor (Homo sapiens), sequence (P21728 whole entry, looked up): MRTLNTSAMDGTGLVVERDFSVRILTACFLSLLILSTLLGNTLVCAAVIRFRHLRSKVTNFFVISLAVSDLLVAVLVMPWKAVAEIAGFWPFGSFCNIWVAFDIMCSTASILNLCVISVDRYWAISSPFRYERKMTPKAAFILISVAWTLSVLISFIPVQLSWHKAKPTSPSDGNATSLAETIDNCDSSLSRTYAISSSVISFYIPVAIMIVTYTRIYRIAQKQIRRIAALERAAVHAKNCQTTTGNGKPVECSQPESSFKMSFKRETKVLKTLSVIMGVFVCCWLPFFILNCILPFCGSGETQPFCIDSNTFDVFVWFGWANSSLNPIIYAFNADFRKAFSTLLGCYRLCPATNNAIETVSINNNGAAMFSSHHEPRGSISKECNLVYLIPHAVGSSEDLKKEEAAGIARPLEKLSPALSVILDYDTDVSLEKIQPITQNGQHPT

Structure (SMILES)	AC50
COP(=O)(OC)OC(Br)C(Cl)(Cl)Br (centres undefined)	11.8 µM (active)
CC(C)=CC1C(C(=O)OCN2C(=O)C3=C(CCCC3)C2=O)C1(C)C (centres undefined)	6.68 µM (active)
CCCOCC(=Nc1ccc(Cl)cc1C(F)(F)F)n1ccnc1	9.19 µM (active)
CC[C@H](C)[C@H]1O[C@]2(C=C[C@@H]1C)C[C@@H]1C[C@@H](C/C=C(\C)[C@@H](O[C@H]3C[C@H](OC)[C@@H](O[C@H]4C[C@H](OC)[C@@H](NC)[C@H](C)O4)[C@H](C)O3)[C@@H](C)/C=C/C=C3\CO[C@@H]4[C@H](O)C(C)=C[C@@H](C(=O)O1)[C@]34O)O2	8.1 µM (active)
